The source of these data is PubChem BioAssay.

Inconclusive results are not listed. Activity calls are given as the source filed them.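 The calls were made as follows, unless noted: active = compounds killing one labelled cell type while sparing the other, by normalised counts and ratio limits, not self-fluorescent; inactive = the rest.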

Experiment [1] can be described thus: differential killing of epithelial or mesenchymal cells, primary screen, imaging, PC-3E GFP, TEM4-18 mCherry, co-culture (AID 1345086).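 As to all read-outs here: cells exposed to compound for 72 h before imaging.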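 As to red/green cell ratio (normalised): normalised mesenchymal count divided by normalised epithelial count so high means epithelial killing.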 The note with it: imaging cell counts, at 1 µM; for red/green cell ratio (normalised): actives lie on both sides, counts scaled to control wells, 1 = unselective.
Experiment [2] is described as follows: growth inhibition of DIPG glioma cells, dose response, cell-based, SU-DIPG-XIII, MIPE4.0, CellTiter-Glo, qHTS (AID 1347061; cut-off not given, nearly all actives have AC50 up to about 37 µM;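 also: cells exposed to compound for 48 hours before readout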). The note with it: SU-DIPG-XIII viability, CellTiter-Glo ATP luminescence. (In ATP-based viability assays light output follows the ATP content of the culture.)
The nature of experiment [3]: growth inhibition of DIPG glioma cells, dose response, cell-based, JHH-DIPG-1, MIPE4.0, CellTiter-Glo, qHTS (AID 1347062; cut-off not given, nearly all actives have AC50 up to about 27 µM;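 as to AC50: cells exposed to compound for two days before readout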). Particulars: JHH-DIPG-1 viability, CellTiter-Glo ATP luminescence.
Experiment [4] is described as follows: growth inhibition of DIPG glioma cells, dose response, cell-based, SU-DIPG-IV, MIPE4.0, CellTiter-Glo, qHTS (AID 1347063; cut-off not given, nearly all actives have AC50 up to about 30 µM;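 also: compound exposure lasted 48 hours before the viability readout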). The note with it: SU-DIPG-IV viability, CellTiter-Glo ATP luminescence.
The nature of experiment [5]: growth inhibition of DIPG glioma cells, dose response, cell-based, SU-DIPG-XVII, MIPE5.0, CellTiter-Glo, qHTS (AID 1347060; cut-off not given, nearly all actives have AC50 up to about 26 µM;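 as to AC50: cells exposed to compound for 48 hours before viability readout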). Particulars: SU-DIPG-XVII viability, CellTiter-Glo ATP luminescence.
A short description of experiment [6]: growth inhibition of DIPG glioma cells, dose response, cell-based, SU-DIPG-XIII, MIPE5.0, CellTiter-Glo, qHTS (AID 1347064; cut-off not given, nearly all actives have AC50 up to about 23 µM;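 as to AC50: cells exposed to compound for 48 hours before the viability read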). The note with it: SU-DIPG-XIII viability, CellTiter-Glo ATP luminescence.
Where [7] appears, read: measured here: epithelial PC-3E GFP cell survival.
Setting [8] is: measured here: mesenchymal TEM4-18 mCherry cell survival.

`CS(=O)(=O)c1ccc([C@@H](O)[C@@H](CO)NC(=O)C(Cl)Cl)cc1`: the red/green cell ratio (normalised) in experiment [1] was 0.94 (inactive). Besides, the normalised cell number worked out at 1.12 in experiment [1] (setting [7]) and 1.06 in experiment [1] (setting [8]). Moreover, the call in experiment [2], in experiment [3] and in experiment [4] was inactive.
For the compound `O=C(O)c1cccnc1Nc1cccc(C(F)(F)F)c1`, the red/green cell ratio (normalised) in experiment [1] was 0.93 (inactive). The normalised cell number turned out to be 1.08 in experiment [1] (setting [7]) and 1 in experiment [1] (setting [8]). Also, the compound was called inactive in experiment [2], in experiment [3] and in experiment [4].
Take `CCCc1cc(C(N)=S)ccn1`: the red/green cell ratio (normalised) in experiment [1] was 0.84 (inactive). In addition, the normalised cell number in experiment [1] (setting [7]) amounted to 1.14; in experiment [1] (setting [8]), 0.96. The compound was called inactive in experiment [5], in experiment [3] and in experiment [6].
Turning to `COc1ccc2c(c1)c(CC(=O)OCC(=O)O)c(C)n2C(=O)c1ccc(Cl)cc1`, the red/green cell ratio (normalised) in experiment [1] was 0.77 (inactive). The values for the normalised cell number in experiment [1] (setting [7]) and in experiment [1] (setting [8]) were 1.18 and 0.91, respectively. Also, the compound was called inactive in experiment [2], in experiment [3] and in experiment [4].
`NS(=O)(=O)c1cc2c(cc1Cl)NC(C(Cl)Cl)NS2(=O)=O` (stereo not drawn): the red/green cell ratio (normalised) in experiment [1] is 1.22 (inactive). Moreover, the normalised cell number was found to be 0.88 in experiment [1] (setting [7]) and 1.08 in experiment [1] (setting [8]). The compound was called inactive in experiment [5], in experiment [3] and in experiment [4].
Broadly, the AC50 is the midpoint of the concentration-response curve, whichever way the signal moves. Consider `COc1ccc2cc3[n+](cc2c1OC)CCc1cc2c(cc1-3)OCO2`, for which the red/green cell ratio (normalised) in experiment [1] is 0.81 (inactive). Further, the normalised cell number in experiment [1] (setting [7]) turned out to be 0.85; in experiment [1] (setting [8]), 0.69. Besides, the AC50 in experiment [5] was 18.6 µM (active); in experiment [3], 4.18 µM (active); in experiment [6] it was 16.6 µM (active).
Consider `CCC1(C)CC(=O)NC1=O` (stereo not drawn), for which the red/green cell ratio (normalised) in experiment [1] is 1.22 (inactive). Moreover, the values for the normalised cell number in experiment [1] (setting [7]) and in experiment [1] (setting [8]) were 1.07 and 1.31, respectively. In addition, the compound was called inactive in experiment [2], in experiment [3], in experiment [4] and in experiment [6].
`Nc1nc(=S)c2[nH]cnc2[nH]1`: the red/green cell ratio (normalised) in experiment [1] is 1.29 (inactive). Further, the normalised cell number in experiment [1] (setting [7]) is 0.83; in experiment [1] (setting [8]), 1.07. Moreover, the concentration at half-maximal activity (AC50) in experiment [5] was 0.59 µM (active); in experiment [3], 0.833 µM (active); in experiment [4] it was 7.43 µM (active); in experiment [6], 2.35 µM (active).
In the case of `CCC[C@H](N[C@@H](C)C(=O)N1[C@H](C(=O)O)C[C@@H]2CCCC[C@@H]21)C(=O)OCC`, the red/green cell ratio (normalised) in experiment [1] was 1.01 (inactive). Further, the normalised cell number in experiment [1] (setting [7]) and in experiment [1] (setting [8]) was 0.96 throughout. The outcome in experiment [5] and in experiment [6] was inactive.
For `CC(C)COCC(CN(Cc1ccccc1)c1ccccc1)N1CCCC1` (stereo not drawn), in experiment [1], the red/green cell ratio (normalised) is 1.11 (inactive). The values for the normalised cell number in experiment [1] (setting [7]) and in experiment [1] (setting [8]) were 1.06 and 1.18, respectively. The figures for the half-maximal activity concentration (AC50) in experiment [5] and in experiment [6] were 20.9 µM (active) and 14.8 µM (active), respectively.
As to `Cc1cc2cc3c(C)cc(=O)oc3c(C)c2o1`, the red/green cell ratio (normalised) in experiment [1] was 0.99 (inactive). Besides, the normalised cell number is 1.05 in experiment [1] (setting [7]) and 1.04 in experiment [1] (setting [8]). Also, the compound was called inactive in experiment [5] and in experiment [6]. Further, in experiment [4], the AC50 was 20.9 µM (active).
For the compound `CC[N+](CC)(CC)CCOc1cccc(OCC[N+](CC)(CC)CC)c1OCC[N+](CC)(CC)CC`, the red/green cell ratio (normalised) in experiment [1] is 1.1 (inactive). The normalised cell number worked out at 0.87 in experiment [1] (setting [7]) and 0.96 in experiment [1] (setting [8]). The call in experiment [2], in experiment [3] and in experiment [4] was inactive.
Turning to `CCCN(CCC)C(=O)C(CCC(=O)O)NC(=O)c1ccccc1` (stereo not drawn), the red/green cell ratio (normalised) in experiment [1] is 1.08 (inactive). Besides, the normalised cell number in experiment [1] (setting [7]) stood at 0.92; in experiment [1] (setting [8]), 1. For the same compound, the concentration at half-maximal activity (AC50) in experiment [5] is 26.3 µM (active). Further, the compound was classed as inactive in experiment [6].
Take `Cc1nnc(NS(=O)(=O)c2ccc(N)cc2)s1`: in experiment [1], the red/green cell ratio (normalised) was 1.39 (inactive). For the same compound, the normalised cell number was found to be 0.96 in experiment [1] (setting [7]) and 1.33 in experiment [1] (setting [8]). For the same compound, the AC50 in experiment [2] is 20.9 µM (active); in experiment [3], 1.32 µM (active). Further, the compound was classed as inactive in experiment [6].
On to `Nc1ccc(S(=O)(=O)Nc2ccccn2)cc1`, for which the red/green cell ratio (normalised) in experiment [1] was 1.49 (inactive). In addition, the normalised cell number in experiment [1] (setting [7]) is 0.99; in experiment [1] (setting [8]), 1.47. For the same compound, the call in experiment [2] and in experiment [3] was inactive.
In the case of `Cn1c(=O)c2c(ncn2C)n(C)c1=O`, the red/green cell ratio (normalised) in experiment [1] is 0.97 (inactive). Moreover, the normalised cell number stood at 1.17 in experiment [1] (setting [7]) and 1.14 in experiment [1] (setting [8]). The result in experiment [2], in experiment [3] and in experiment [6] was inactive.
Regarding `S=P(N1CC1)(N1CC1)N1CC1`, the red/green cell ratio (normalised) in experiment [1] was 0.99 (inactive). The normalised cell number in experiment [1] (setting [7]) and in experiment [1] (setting [8]) was 1.06 throughout. Further, the AC50 in experiment [5] was 20.9 µM (active). Besides, the compound was called inactive in experiment [3] and in experiment [6].
Take `COC(=O)Nc1nc2ccc(Sc3ccccc3)cc2[nH]1`: in experiment [1], the red/green cell ratio (normalised) was 1.07 (inactive). For the same compound, the normalised cell number in experiment [1] (setting [7]) stood at 0.25; in experiment [1] (setting [8]), 0.26. The AC50 in experiment [5] is 0.934 µM (active); in experiment [4], 2.64 µM (active).
Take `C1CCC(C(CC2CCCCN2)C2CCCCC2)CC1` (stereo not drawn): the red/green cell ratio (normalised) in experiment [1] was 0.98 (inactive). For the same compound, the normalised cell number is 1.13 in experiment [1] (setting [7]) and 1.11 in experiment [1] (setting [8]). For the same compound, the concentration at half-maximal activity (AC50) was 7.42 µM (active) in experiment [5], 9.35 µM (active) in experiment [3], 20.9 µM (active) in experiment [4] and 11.8 µM (active) in experiment [6].
As to `NC(=O)NO`, the red/green cell ratio (normalised) in experiment [1] was 1.09 (inactive). Also, the normalised cell number in experiment [1] (setting [7]) turned out to be 1.01; in experiment [1] (setting [8]) it was 1.1. For the same compound, the compound was classed as inactive in experiment [5] and in experiment [6]. Besides, the concentration at half-maximal activity (AC50) in experiment [3] was 0.526 µM (active); in experiment [4], 1.87 µM (active).
With `CCn1cc(C(=O)O)c(=O)c2cc(F)c(N3CCNCC3)nc21`, the red/green cell ratio (normalised) in experiment [1] is 1.34 (inactive). The normalised cell number in experiment [1] (setting [7]) came to 0.89; in experiment [1] (setting [8]), 1.2. The compound was classed as inactive in experiment [2], in experiment [3] and in experiment [4].
Consider `COc1ccnc(CS(=O)c2nc3ccc(OC(F)F)cc3[nH]2)c1OC` (stereo not drawn), for which the red/green cell ratio (normalised) in experiment [1] is 1.07 (inactive). Moreover, the normalised cell number in experiment [1] (setting [7]) amounted to 1.3; in experiment [1] (setting [8]) it was 1.4. In addition, the compound was called inactive in experiment [5], in experiment [3], in experiment [4] and in experiment [6].
As to `NCCCCCC(=O)O`, the red/green cell ratio (normalised) in experiment [1] is 0.92 (inactive). The normalised cell number came out at 1.31 in experiment [1] (setting [7]) and 1.21 in experiment [1] (setting [8]). In addition, the outcome in experiment [2], in experiment [3], in experiment [4] and in experiment [6] was inactive.
`O=C(NC(Cc1cc(=O)[nH]c2ccccc12)C(=O)O)c1ccc(Cl)cc1` (stereo not drawn): the red/green cell ratio (normalised) in experiment [1] was 1.12 (inactive). Besides, the normalised cell number in experiment [1] (setting [7]) was found to be 0.89; in experiment [1] (setting [8]), 0.99. For the same compound, the compound was classed as inactive in experiment [5], in experiment [3], in experiment [4] and in experiment [6].
As for `C[N+]1(C)[C@@H]2CC(OC(=O)[C@H](CO)c3ccccc3)C[C@H]1[C@@H]1O[C@@H]12` (stereo partly drawn), the result in experiment [5], in experiment [2], in experiment [3], in experiment [4] and in experiment [6] was inactive.
For the compound `CC(C)(C)NC(=O)[C@H]1CC[C@H]2[C@@H]3CC[C@H]4NC(=O)C=C[C@]4(C)[C@H]3CC[C@]12C`, the outcome in experiment [5] was inactive. Further, in experiment [2], the AC50 was 11.8 µM (active).
